Measured values: PubChem BioAssay (NCATS)
A number with no mark means an inactive call. Inconclusive results are not listed. Some of the results follow. A call without a number means that no potency is given here. Active and inactive are the calls of the source. Unless noted, the call rests on the fitted dose curve; in most records, active means well fitted curve in the direction sought with a large enough effect; inconclusive means small, poorly fitted or top-dose-only effect, or another doubt; inactive means no such curve, though single readings can be large; an effect the other way counts as inactive or inconclusive.

Assays:
[1] = target: Tumor susceptibility gene 101 protein (Homo sapiens) (UniProt Q99816); experiment: qHTS Assay for Iinhibitors of HIV-1 Budding by Blocking the Interaction of PTAP/TSG101: Hit Validation (AID 651600); further: nearly all actives have a fitted effect of over 70% in size; further: potency means the concentration at half of the fitted maximal effect
Chain of Tumor susceptibility gene 101 protein (Homo sapiens) (Q99816 whole entry, looked up, the tested form may be a part): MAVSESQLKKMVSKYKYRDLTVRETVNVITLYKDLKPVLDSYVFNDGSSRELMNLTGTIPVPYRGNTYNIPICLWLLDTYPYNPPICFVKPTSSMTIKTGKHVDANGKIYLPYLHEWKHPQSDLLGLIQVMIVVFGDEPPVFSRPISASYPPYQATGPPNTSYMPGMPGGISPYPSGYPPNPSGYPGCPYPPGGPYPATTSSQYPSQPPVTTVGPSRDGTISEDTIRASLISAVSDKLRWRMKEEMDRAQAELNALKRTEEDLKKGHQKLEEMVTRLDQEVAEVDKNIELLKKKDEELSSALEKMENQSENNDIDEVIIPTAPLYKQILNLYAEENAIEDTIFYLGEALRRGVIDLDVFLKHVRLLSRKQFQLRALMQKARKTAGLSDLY
Outline: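 FITC-PTAP peptide (50 nM final) binding to Tsg101 binding domain (10 uM final) was measured by polarization after 20 min at r.t. with compounds, in 10 mM HEPES pH 7.5 buffer with 0.15 M NaCl and 0.01% Tween 20.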

[2] = target: Rap guanine nucleotide exchange factor 3 (Homo sapiens) (UniProt O95398); experiment: Confirmatory qHTS for antagonist of cAMP-regulated guanine nucleotide exchange factor 3 (EPAC1) (AID 1645880); conditions: EPAC1 Rap1B-BODIPY-GDP exchange, fluorescence; activity, negative = inhibition: at 115 µM (top of the series); further: nearly all actives have a fitted effect of over 55% in size; further: potency means the concentration at half of the fitted maximal effect
Chain of Rap guanine nucleotide exchange factor 3 (Homo sapiens) (O95398 whole entry, looked up): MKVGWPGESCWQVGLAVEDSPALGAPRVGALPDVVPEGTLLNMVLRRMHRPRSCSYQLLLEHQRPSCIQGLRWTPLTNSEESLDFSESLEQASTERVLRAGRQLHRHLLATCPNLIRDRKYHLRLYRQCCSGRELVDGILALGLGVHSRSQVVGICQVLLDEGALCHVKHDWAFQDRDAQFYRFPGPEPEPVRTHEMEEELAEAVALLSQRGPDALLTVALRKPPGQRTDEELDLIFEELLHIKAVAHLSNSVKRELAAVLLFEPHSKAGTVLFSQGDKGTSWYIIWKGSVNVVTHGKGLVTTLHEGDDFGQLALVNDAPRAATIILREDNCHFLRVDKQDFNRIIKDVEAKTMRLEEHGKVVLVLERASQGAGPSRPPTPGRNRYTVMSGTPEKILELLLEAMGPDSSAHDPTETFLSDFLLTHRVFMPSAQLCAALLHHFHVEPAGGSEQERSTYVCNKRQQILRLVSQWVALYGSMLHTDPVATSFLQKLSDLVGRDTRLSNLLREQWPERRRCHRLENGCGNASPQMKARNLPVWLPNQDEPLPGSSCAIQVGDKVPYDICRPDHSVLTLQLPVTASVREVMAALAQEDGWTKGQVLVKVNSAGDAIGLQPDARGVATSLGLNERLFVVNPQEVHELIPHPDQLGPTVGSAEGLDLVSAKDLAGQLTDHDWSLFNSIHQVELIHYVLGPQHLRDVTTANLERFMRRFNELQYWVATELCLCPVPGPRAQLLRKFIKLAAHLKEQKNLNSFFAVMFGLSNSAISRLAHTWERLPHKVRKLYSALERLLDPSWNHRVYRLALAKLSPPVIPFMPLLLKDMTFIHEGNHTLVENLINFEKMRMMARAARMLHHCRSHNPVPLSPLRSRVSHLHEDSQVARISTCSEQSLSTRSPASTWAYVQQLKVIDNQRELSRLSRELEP
Outline: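 Released BODIPY-GDP fluoresces less than Rap1-bound BODIPY-GDP; the signal is followed at 480/540 nm at 5-min intervals over 30 min, after 5 min at room temperature. Reactions contain 100 nM EPAC1, 250 nM RAP1B-BODIPY-GDP and 50 uM GDP; results are normalized to ATA and DMSO.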

[3] = target: Rap guanine nucleotide exchange factor 3 (Homo sapiens) (UniProt O95398); experiment: Confirmatory qHTS for agonist of cAMP-regulated guanine nucleotide exchange factor 3 (EPAC1) (AID 1645881); further: nearly all actives have a fitted effect of over 75% in size; further: potency means the concentration at half of the fitted maximal effect;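 on activation: EPAC1 catalysed release of BODIPY-GDP from Rap1B seen as fluorescence loss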
[4] = target: Rap guanine nucleotide exchange factor 4 (Homo sapiens) (UniProt Q8WZA2); experiment: Confirmatory qHTS for agonist of cAMP-regulated guanine nucleotide exchange factor 4 (EPAC2) (AID 1645884);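 further: nucleotide exchange releases bodipy-GDP from Rap1 and this lowers its fluorescence; nearly all actives have a fitted effect of over 65% in size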; further: potency means the concentration at half of the fitted maximal effect
Chain of Rap guanine nucleotide exchange factor 4 (Homo sapiens) (Q8WZA2 whole entry, looked up): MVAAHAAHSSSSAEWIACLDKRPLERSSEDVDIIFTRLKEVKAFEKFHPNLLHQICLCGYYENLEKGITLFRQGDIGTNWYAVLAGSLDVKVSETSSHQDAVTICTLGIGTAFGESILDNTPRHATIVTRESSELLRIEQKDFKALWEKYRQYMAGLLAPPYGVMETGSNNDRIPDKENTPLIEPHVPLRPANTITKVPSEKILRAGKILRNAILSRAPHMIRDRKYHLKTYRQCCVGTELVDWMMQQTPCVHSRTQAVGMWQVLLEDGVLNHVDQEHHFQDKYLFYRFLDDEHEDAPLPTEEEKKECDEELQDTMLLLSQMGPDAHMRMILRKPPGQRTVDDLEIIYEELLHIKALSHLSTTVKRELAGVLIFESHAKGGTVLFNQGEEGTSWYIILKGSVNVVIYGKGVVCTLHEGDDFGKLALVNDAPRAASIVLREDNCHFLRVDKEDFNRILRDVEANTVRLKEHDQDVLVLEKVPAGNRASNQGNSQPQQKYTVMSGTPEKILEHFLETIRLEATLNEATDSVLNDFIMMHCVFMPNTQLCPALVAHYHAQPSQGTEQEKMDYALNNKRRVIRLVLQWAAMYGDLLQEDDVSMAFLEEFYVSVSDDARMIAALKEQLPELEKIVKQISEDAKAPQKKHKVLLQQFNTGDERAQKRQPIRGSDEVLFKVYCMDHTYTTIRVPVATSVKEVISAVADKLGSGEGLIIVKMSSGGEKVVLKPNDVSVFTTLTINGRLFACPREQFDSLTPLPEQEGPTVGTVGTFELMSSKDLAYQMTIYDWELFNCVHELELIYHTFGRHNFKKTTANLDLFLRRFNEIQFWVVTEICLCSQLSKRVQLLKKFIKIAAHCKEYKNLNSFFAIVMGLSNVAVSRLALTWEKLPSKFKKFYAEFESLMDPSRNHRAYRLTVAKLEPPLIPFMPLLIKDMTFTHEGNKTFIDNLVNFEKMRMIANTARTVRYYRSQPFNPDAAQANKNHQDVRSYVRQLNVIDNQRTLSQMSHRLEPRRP

[5] = target: Rap guanine nucleotide exchange factor 4 (Homo sapiens) (UniProt Q8WZA2); experiment: Confirmatory qHTS for antagonist of cAMP-regulated guanine nucleotide exchange factor 4 (EPAC2) (AID 1645885); further: nearly all actives have a fitted effect of over 25% in size; further: potency means the concentration at half of the fitted maximal effect
[6] = target: Rap guanine nucleotide exchange factor 3 (Homo sapiens) (UniProt O95398); experiment: Counterscreen qHTS for antagonist of cAMP-regulated guanine nucleotide exchange factor 3 (EPAC1) (AID 1645888)
Outline: (§1)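 Rap1B–BODIPY-GDP (250 nM) with 50 uM GDP; compounds pin-transferred to 9.74 nM–152 uM final (activator) or from 7.32 nM upwards (inhibitor). Fluorescence Ex/Em 480/540 nm read at 5 and 30 min, then after adding cAMP or buffer, at room temperature.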

[7] = target: Rap guanine nucleotide exchange factor 3 (Homo sapiens) (UniProt O95398); experiment: Counterscreen qHTS for agonist of cAMP-regulated guanine nucleotide exchange factor 3 (EPAC1) (AID 1645889); further: nearly all actives have a fitted effect of over 40% in size; further: potency means the concentration at half of the fitted maximal effect
Outline: as §1

[8] = AP1 Signaling Pathway (AID 357; active means well fitted curve in either direction with a large enough effect, not every such curve was filed as active;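 further: ME-180 reporter cells stimulated with EGF at its EC50 level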); conditions: ME-180 (cervical carcinoma) AP-1-bla reporter, EGF-induced, beta-lactamase ratio, 5 h; at 7.69 µM (top of the series) unless noted
Outline: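 Titration-series screen for positive or negative modulators of EC50 EGF-induced signaling in ME-180 cells carrying an AP-1-driven beta-lactamase reporter. After 5 hours at 37 degrees Celsius, CCF4 460nm/530nm emission ratio gave %Activity; AC50 values derived.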

[9] = NFAT Signaling Pathway (AID 444; active means well fitted curve in either direction with a large enough effect, not every such curve was filed as active;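 further: carbachol stimulus at about its EC50 of 1 µM final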); conditions: Jurkat NFAT-bla M1, carbachol, beta-lactamase ratio, 5 h; at 7.69 µM (top of the series) unless noted
Outline: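 Jurkat cells with NFAT-driven β-lactamase reporter and co-expressed M1 receptor, stimulated with carbachol (final 1 uM, ~EC50), compound titration, 5 h at 37 °C. CCF4 loaded 1 h at RT; 460/530 nm ratio gave %activity and AC50.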

[10] = Stat Signaling Pathway (AID 446; active means well fitted curve in either direction with a large enough effect, not every such curve was filed as active;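 further: ME-180 cervical cancer cells given 40 pM IL-6 alongside compound; SIE-controlled beta-lactamase reporter measured as 460/530 nm FRET emission ratio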)
Outline: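 Compound effects on IL-6-induced STAT reporter activity were measured in ME-180 cells. After overnight culture, cells were co-treated with 40 pM IL-6 for 5 hrs before beta-lactamase substrate loading at room temperature.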

[11] = target: Glucocorticoid receptor (Homo sapiens) (UniProt P04150); experiment: GR-GFP Redistribution (AID 450;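 active means compounds whose dose series gives a full or clear partial fitted curve of increased nuclear translocation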; further: potency means the concentration at half of the fitted maximal effect); conditions: U2OS GR-GFP nuclear translocation, laser cytometry, 2 h
Chain of Glucocorticoid receptor (Homo sapiens) (P04150 whole entry, looked up, the tested form may be a part): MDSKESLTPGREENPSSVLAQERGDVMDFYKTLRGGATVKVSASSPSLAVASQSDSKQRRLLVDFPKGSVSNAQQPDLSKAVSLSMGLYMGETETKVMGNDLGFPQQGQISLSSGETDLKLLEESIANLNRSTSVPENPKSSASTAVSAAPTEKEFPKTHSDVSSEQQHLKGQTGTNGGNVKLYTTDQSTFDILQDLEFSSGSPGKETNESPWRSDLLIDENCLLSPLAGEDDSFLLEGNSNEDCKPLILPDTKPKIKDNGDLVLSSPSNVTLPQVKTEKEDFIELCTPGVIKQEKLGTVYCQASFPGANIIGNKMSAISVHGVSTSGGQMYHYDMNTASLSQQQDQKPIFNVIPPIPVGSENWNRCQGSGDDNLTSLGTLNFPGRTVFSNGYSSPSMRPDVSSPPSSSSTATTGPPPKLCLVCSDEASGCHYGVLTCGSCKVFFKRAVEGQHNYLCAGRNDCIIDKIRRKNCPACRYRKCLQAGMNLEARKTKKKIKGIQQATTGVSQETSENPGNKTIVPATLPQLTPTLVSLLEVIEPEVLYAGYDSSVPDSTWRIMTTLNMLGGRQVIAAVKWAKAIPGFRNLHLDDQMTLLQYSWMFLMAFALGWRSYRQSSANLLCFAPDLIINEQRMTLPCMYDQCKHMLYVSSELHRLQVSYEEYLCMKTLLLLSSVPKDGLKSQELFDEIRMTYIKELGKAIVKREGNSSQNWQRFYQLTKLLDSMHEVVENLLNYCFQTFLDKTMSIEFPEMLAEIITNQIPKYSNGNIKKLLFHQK

[12] = target: ATPase family AAA domain-containing protein 5 (Homo sapiens) (UniProt Q96QE3); experiment: HTS assay for small molecules that inhibit ELG1-dependent DNA repair in human embryonic kidney (HEK293T) cells expressing luciferase-tagged ELG1: Hit Confirmation (AID 624248); conditions: HEK293T ELG1-luciferase levels, luminescence; cells co-treated with 5-fluorouridine; further: potency means the concentration at half of the fitted maximal effect; nearly all actives have a fitted effect of over 55% in size
Chain of ATPase family AAA domain-containing protein 5 (Homo sapiens) (Q96QE3 whole entry, looked up, the tested form may be a part): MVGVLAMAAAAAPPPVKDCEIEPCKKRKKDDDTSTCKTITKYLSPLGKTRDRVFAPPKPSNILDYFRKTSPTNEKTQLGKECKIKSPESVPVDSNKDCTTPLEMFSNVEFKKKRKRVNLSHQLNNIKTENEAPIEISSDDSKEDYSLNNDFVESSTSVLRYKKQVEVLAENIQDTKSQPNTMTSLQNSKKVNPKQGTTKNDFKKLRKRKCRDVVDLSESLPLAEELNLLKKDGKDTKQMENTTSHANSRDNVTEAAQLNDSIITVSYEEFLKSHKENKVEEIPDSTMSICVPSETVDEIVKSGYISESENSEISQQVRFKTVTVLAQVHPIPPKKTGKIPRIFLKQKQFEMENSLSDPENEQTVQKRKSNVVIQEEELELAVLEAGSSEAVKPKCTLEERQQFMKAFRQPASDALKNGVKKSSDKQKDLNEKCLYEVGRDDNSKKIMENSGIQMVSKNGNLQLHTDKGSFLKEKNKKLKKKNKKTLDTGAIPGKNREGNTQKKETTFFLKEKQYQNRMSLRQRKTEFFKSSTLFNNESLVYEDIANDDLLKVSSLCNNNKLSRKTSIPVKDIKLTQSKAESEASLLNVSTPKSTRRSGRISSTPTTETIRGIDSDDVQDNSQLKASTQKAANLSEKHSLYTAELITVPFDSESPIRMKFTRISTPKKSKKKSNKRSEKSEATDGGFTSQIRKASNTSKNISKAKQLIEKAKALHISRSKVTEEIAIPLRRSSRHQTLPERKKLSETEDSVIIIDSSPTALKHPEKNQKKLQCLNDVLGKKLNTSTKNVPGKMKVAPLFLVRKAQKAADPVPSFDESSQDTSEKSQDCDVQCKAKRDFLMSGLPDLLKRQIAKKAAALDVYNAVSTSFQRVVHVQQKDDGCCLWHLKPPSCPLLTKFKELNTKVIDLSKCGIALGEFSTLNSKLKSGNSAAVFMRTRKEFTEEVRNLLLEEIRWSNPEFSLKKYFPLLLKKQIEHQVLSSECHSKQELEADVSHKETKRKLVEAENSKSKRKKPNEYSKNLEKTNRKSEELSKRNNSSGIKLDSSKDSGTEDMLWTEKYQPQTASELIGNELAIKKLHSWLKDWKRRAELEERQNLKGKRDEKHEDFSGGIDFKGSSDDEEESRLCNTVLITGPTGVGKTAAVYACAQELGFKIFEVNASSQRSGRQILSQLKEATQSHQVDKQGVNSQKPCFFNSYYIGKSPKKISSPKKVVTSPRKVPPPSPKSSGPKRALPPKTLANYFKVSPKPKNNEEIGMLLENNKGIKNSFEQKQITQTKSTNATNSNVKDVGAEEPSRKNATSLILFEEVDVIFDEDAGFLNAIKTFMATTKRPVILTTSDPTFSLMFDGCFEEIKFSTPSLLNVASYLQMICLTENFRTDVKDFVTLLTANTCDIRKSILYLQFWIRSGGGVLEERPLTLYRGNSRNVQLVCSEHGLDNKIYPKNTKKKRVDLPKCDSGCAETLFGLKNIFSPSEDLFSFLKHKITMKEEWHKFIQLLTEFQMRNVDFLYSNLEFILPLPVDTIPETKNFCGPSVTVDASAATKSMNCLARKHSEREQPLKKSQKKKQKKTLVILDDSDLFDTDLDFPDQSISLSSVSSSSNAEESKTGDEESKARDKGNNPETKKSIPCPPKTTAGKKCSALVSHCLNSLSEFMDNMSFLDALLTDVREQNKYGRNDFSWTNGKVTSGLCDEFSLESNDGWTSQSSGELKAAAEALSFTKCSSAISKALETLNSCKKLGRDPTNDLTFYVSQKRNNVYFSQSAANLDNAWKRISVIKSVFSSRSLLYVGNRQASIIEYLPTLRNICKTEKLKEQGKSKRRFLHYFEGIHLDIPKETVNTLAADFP
Outline: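 HEK293T cells expressing luciferase-tagged ELG1 treated with 5-fluorouridine plus compound for 16 h at 37 C; luciferase activity then measured with ONE-Glo after 30 min at room temperature.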

[13] = target: ATPase family AAA domain-containing protein 5 (Homo sapiens) (UniProt Q96QE3); experiment: qHTS screen for small molecules that inhibit ELG1-dependent DNA repair in human embryonic kidney (HEK293T) cells expressing luciferase-tagged ELG1: Hit Confirmation using MMS Stimulated ELG1 (AID 624249); further: potency means the concentration at half of the fitted maximal effect; nearly all actives have a fitted effect of over 60% in size
Outline: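 Luminescence from luciferase-tagged ELG1 measured 16 h after pin-tool compound transfer into HEK293T cells stimulated with 10 µM MMS (final). Compounds lowering luciferase signal counted as inhibitors of ELG1 response.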

[14] = qHTS screen for small molecules that inhibit ELG1-dependent DNA repair: Hit Confirmation with MMS Viability (AID 624251);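 further: viability read 16 h after compound addition; nearly all actives have a fitted effect of over 60% in size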
Outline: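 HEK293T ELG1-luc, 2,000 cells/well; cpd pin-transferred ~5 h post-seeding; MMS 10 µM final; 16 h; CellTiter-Glo viability.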

## Cc1ccc(-c2cn3nc(-c4ccccc4)c(-c4ccccc4)nc3n2)cc1
[1]
  Potency: 25.9 µM (active)
[2]
  Potency: inactive
[3]
  Potency: inactive
[4]
  Potency: inactive
[5]
  Potency: inactive
[6]
  Potency: inactive
[7]
  Potency: inactive

## CC1=C(C#N)C(=O)OC(C)(C)C1
[8]
  activity change, negative = inhibition: 8.14% [at 17.2 µM]
[9]
  activity change, negative = inhibition: -4.86% [at 17.2 µM]
[10]
  outcome: inactive
[11]
  Potency: > 20.6 µM
[2]
  Potency: inactive
[3]
  Potency: inactive
[4]
  Potency: inactive
[5]
  Potency: 0.601 µM (active)
[6]
  Potency: inactive

## Cc1ccc2oc(=O)c(/C=C(\O)c3cccs3)nc2c1
[2]
  Potency: inactive
[3]
  Potency: 100 µM (active)
[4]
  Potency: 89.1 µM (active)
[5]
  Potency: 23.9 µM (active)
[7]
  Potency: 39.8 µM (active)

## Cc1ccc(CNC(=O)c2ccc3c(c2)nc(C)n3-c2cccc(F)c2)cc1
[2]
  Potency: inactive
[3]
  Potency: inactive
[4]
  Potency: inactive
[5]
  Potency: inactive
[7]
  Potency: inactive

## CCC(Sc1nncn1C)C(=O)Nc1nnc(-c2ccc(Cl)cc2)s1 (configuration not stated)
[2]
  Potency: inactive
[3]
  Potency: inactive
[4]
  activation: 5.37% [at 17.1 µM, percent relative to cAMP agonist control]
[5]
  Potency: inactive
[7]
  activation: -0.401% [at 30.8 µM]

## N#C/C(=C\c1ccccn1)c1nc2ccccc2s1
[1]
  Potency: inactive
[2]
  Potency: 19 µM (active)
[3]
  Potency: inactive
[4]
  Potency: inactive
[5]
  Potency: inactive
[6]
  Potency: inactive

## CCCOc1ccc(/C(O)=C2/C(=O)C(=O)N(c3ccccn3)C2c2ccc(OC)cc2)cc1C (configuration not stated)
[2]
  Potency: 33.8 µM (active)
[3]
  Potency: inactive
[4]
  Potency: inactive
[5]
  Potency: inactive
[7]
  Potency: inactive

## COc1cccc(NC(=O)/C(C#N)=C/c2ccc(-c3ccc(C)cc3)o2)c1
[1]
  Potency: inactive
[2]
  Potency: inactive
[3]
  Potency: inactive
[4]
  Potency: inactive
[5]
  Potency: inactive
[6]
  Potency: inactive

## CCC(=O)NC(c1ccc(C)cc1)c1ccc2cccnc2c1O (configuration not stated)
[2]
  Potency: inactive
[3]
  Potency: inactive
[4]
  Potency: inactive
[5]
  Potency: 5.36 µM (active)
[7]
  Potency: inactive

## CC(C)Cn1c(SC(C)C(=O)NCC2CCCO2)nc2ccc(Cl)cc2c1=O (configuration not stated)
[2]
  Potency: inactive
[3]
  Potency: inactive
[4]
  Potency: inactive
[5]
  Potency: 5.36 µM (active)
[7]
  Potency: inactive

## COc1cccc(CC(=NO)c2cccc(OC)c2)c1
[2]
  Potency: inactive
[3]
  Potency: inactive
[4]
  activation: 4.78% [at 17.1 µM, percent relative to cAMP agonist control]
[5]
  Potency: inactive
[7]
  activation: 2.23% [at 30.8 µM]

## COc1cc(NC(=O)c2ccnc(N)c2)cc(C(=O)Nc2cccc(C(F)(F)F)c2)c1
[2]
  Potency: 42.6 µM (active)
[3]
  Potency: inactive
[4]
  Potency: inactive
[5]
  Potency: inactive
[7]
  Potency: inactive

## Cc1ccc(C)c2nc3sc(C(=O)N4CCCc5ccccc54)c(N)c3cc12
[1]
  Potency: 20.6 µM (active)
[2]
  Potency: inactive
[3]
  Potency: inactive
[4]
  Potency: inactive
[5]
  Potency: inactive
[6]
  Potency: inactive

## COc1ccc(-c2cc(C(=O)N(C)CC(=O)Nc3ccccc3Cl)c3ccccc3n2)cc1OC
[12]
  Potency: 4.99 µM (active)
[13]
  Potency: 12.5 µM (active)
[14]
  outcome: inactive
[2]
  Potency: inactive
[3]
  Potency: inactive
[4]
  activation: 3.75% [at 17.1 µM, percent relative to cAMP agonist control]
[5]
  Potency: inactive
[6]
  activity change, negative = inhibition: -9.19% [at 30.8 µM]
